Screens from PubChem BioAssay.
IL1B NFkB pot: enhancers of NFkB p65 translocation in HUVEC – imaging, IL-1B stimulus, high-content imaging, primary screen; AID 819, 2007; activation, % at 2 µM; HUVEC IL-1B NFkB p65 nuclear translocation imaging; actives 0.3% (n = 94,000);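 active = activation above 40%, about the mean plus 3 SD, also judged a hit on visual image review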;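 also: percent activation is computed from the nuclear over cytoplasmic p65 intensity ratio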
HUVEC tox TNFa: cytotoxicity in TNFa-stimulated HUVEC, primary screen, cytotoxicity control for VCAM1 expression modulator project, imaging, Hoechst nuclei count; HUVEC TNFalpha-stimulated, Hoechst cell count; cell count reduction, % at 2 µM; actives 0.17% (n = 93,000); AID 848, 2007;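 active = cell count reduction exceeding the screen mean by over 5 SD, scaled to untreated wells per plate, cut at about 78% in these data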;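 also: cells counted after 24 h of TNF alpha exposure following the 1 h pretreatment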
VCAM1 TNFa inh: inhibitors of TNFa-induced VCAM1 expression, primary screen, imaging, HUVEC, TNFa stimulus, immunofluorescence; HUVEC TNFa-induced VCAM-1 immunofluorescence, high-content imaging; actives 0.48% (n = 95,000); AID 802, 2007; inhibition, % at 2 µM;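 active = inhibition above the batch mean plus 3 SD, with images confirmed as a hit by eye, cut at about 37% in these data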
E-sel TNF inh: E-selectin induction blockers in HUVEC – imaging, immunofluorescence, high content, primary screen | HUVEC TNFa-induced E-selectin immunofluorescence | inhibition, % at 2 µM | actives 0.71% (n = 120,000) | AID 1246, 2008;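 active = inhibition above the batch mean plus 3 SD, and confirmed as a hit on visual image review, cut at about 43% in these data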
HUVEC tox IL1B: cytotoxicity in IL-1B stimulated HUVEC, primary screen, cytotoxicity control for IL-1B NFkB translocation project, imaging, Hoechst nuclear count, IL-1B stimulus. HUVEC cell count loss. cell count reduction, % at 2 µM. actives 0.41% (n = 94,000);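 active = cell count reduction more than 3 SD above the screen-wide mean, cut at about 70% in these data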
NFkB transloc inh: inhibitors of IL-1B driven NFkB p65 nuclear import, primary screen, imaging, HUVEC, IL-1B stimulus, high-content imaging | actives 0.43% (n = 94,000) | inhibition, % at 2 µM | AID 796, 2007 | HUVEC IL-1B NFkB p65 nuclear translocation imaging;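 active = inhibition above about 30% together with a positive call from visual inspection of the well image, limit read from the data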;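 also: nuclear over cytoplasmic p65 intensity ratio measured by imaging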
Large screens that a line does not name were inactive. The list is not random: actives were taken first. Their share in the collection is about 1.6%.

O=[N+]([O-])c1ccc(/C=N/n2c(COc3ccccc3)n[nH]c2=S)cc1	VCAM1 TNFa inh 43
COc1ccc(-c2cc(C(F)(F)F)n3nc(C(=O)Nc4c(C)n(C)n(-c5ccccc5)c4=O)cc3n2)cc1	none (no result: IL1B NFkB pot, HUVEC tox TNFa, VCAM1 TNFa inh, HUVEC tox IL1B, NFkB transloc inh)
CC[C@H](C)[C@@H]1NC(=O)c2cc([N+](=O)[O-])cc(I)c2NCC[C@@H](C(N)=O)NC(=O)[C@H](CCCN=C(N)N)NC1=O	E-sel TNF inh 83 (no result: IL1B NFkB pot, HUVEC tox TNFa, VCAM1 TNFa inh, HUVEC tox IL1B, NFkB transloc inh)
COc1cc(CC(=O)Oc2ccc3c(c2)OCO3)cc(OC)c1OC	E-sel TNF inh 91 (no result: HUVEC tox TNFa, VCAM1 TNFa inh)
CN(C)S(=O)(=O)c1cccc(C(=O)N2CCN(Cc3ccccc3)CC2)c1	none
O=c1c2ccccc2n2c(-c3cccc(F)c3)nnc2n1Cc1ccccc1	E-sel TNF inh 74 (no result: IL1B NFkB pot, HUVEC tox TNFa, VCAM1 TNFa inh, HUVEC tox IL1B, NFkB transloc inh)
CC(=C\C(=O)O)/C(=C/c1ccc(C)o1)C(=O)O	none (no result: IL1B NFkB pot, HUVEC tox TNFa, VCAM1 TNFa inh, HUVEC tox IL1B, NFkB transloc inh)
COc1ccc(CNC(=O)C(c2ccco2)N(Cc2ccccc2)C(=O)Cc2cccs2)cc1 (centres undefined)	none
CC(CC(=O)NC1CCCC1)c1ccccc1 (centres undefined)	none
Cc1cccc(N(C)S(=O)(=O)c2ccc3[nH]cc(C(=O)N4CCOCC4)c(=O)c3c2)c1	none
N#CCc1ccc(NS(=O)(=O)c2cccs2)cc1	E-sel TNF inh 64 (no result: IL1B NFkB pot, HUVEC tox TNFa, VCAM1 TNFa inh, HUVEC tox IL1B, NFkB transloc inh)
